Assay results reported in article PMC7826789 (International Journal of Molecular Sciences, 2021).

Columns and labels:
Conditions in all cases: Compound Concentration (nM):1000
SIK = tested on: T1, SIK
T1 construct: gene SIK1

SLK = tested on: SLK
SNARK = tested on: T2, SNARK
T2 construct: gene NUAK2

SNRK = tested on: SNRK
SRC = tested on: SRC
SRMS = tested on: SRMS
SRPK1 = tested on: SRPK1
SRPK2 = tested on: SRPK2
SRPK3 = tested on: SRPK3
STK16 = tested on: STK16
STK33 = tested on: STK33
STK35 = tested on: STK35
STK36 = tested on: STK36
STK39 = tested on: STK39
SYK = tested on: SYK
SgK110 = tested on: SgK110
TAK1 = tested on: T3, TAK1
T3 construct: gene MAP3K7

TAOK1 = tested on: TAOK1
TAOK2 = tested on: TAOK2
TAOK3 = tested on: TAOK3
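Also: KINOMEscan scanMAX binding as percent activity remaining versus control; lower means stronger binding.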

Compound | Percent Control (SIK) [%] | Percent Control (SLK) [%] | Percent Control (SNARK) [%] | Percent Control (SNRK) [%] | Percent Control (SRC) [%] | Percent Control (SRMS) [%] | Percent Control (SRPK1) [%] | Percent Control (SRPK2) [%] | Percent Control (SRPK3) [%] | Percent Control (STK16) [%] | Percent Control (STK33) [%] | Percent Control (STK35) [%] | Percent Control (STK36) [%] | Percent Control (STK39) [%] | Percent Control (SYK) [%] | Percent Control (SgK110) [%] | Percent Control (TAK1) [%] | Percent Control (TAOK1) [%] | Percent Control (TAOK2) [%] | Percent Control (TAOK3) [%]
CCc1ccc(Oc2nccc(-c3c(-c4ccc(F)cc4)ncn3C3CCNCC3)n2)cc1 [SB-242719] | 100 | 79 | 87 | 99 | 100 | 91 | 82 | 100 | 88 | 89 | 92 | 100 | 82 | 81 | 85 | 100 | 96 | 82 | 93 | 95
COc1ccc(COc2ccc(Cc3cnc(N)nc3N)cc2OC)cc1 [GW632580X] | 96 | 93 | 88 | 87 | 88 | 100 | 100 | 95 | 100 | 93 | 100 | 100 | 74 | 91 | 100 | 100 | 97 | 100 | 100 | 100
COc1cc2ncn(-c3cc(O[C@H](C)c4ccccc4Cl)c(C(N)=O)s3)c2cc1OC [GSK237701A] | 100 | 0.4 | 4.3 | 91 | 79 | 92 | 100 | 100 | 100 | 60 | 100 | 90 | 98 | 94 | 78 | 100 | 78 | 54 | 79 | 71
Cl.O=C(Nc1ccc(Oc2ccc3[nH]c(NC(=O)c4ccco4)nc3c2)cc1)Nc1cc(C(F)(F)F)ccc1F [GW683134A] | 100 | 40 | 100 | 95 | 96 | 100 | 100 | 100 | 84 | 92 | 9.8 | 81 | 100 | 100 | 100 | 100 | 9.1 | 100 | 97 | 100
NS(=O)(=O)c1ccc(N/N=C2\C(=O)Nc3ccc(-c4cnco4)cc32)cc1 [GW276655] | 77 | 86 | 49 | 55 | 83 | 73 | 100 | 100 | 76 | 46 | 100 | 99 | 100 | 88 | 100 | 73 | 32 | 86 | 95 | 98
CC1=C(C(=O)Nc2ccc3[nH]ncc3c2)C(c2ccc3ccccc3c2)CC(=O)N1 (stereo not shown) [GSK270822A] | 100 | 83 | 7.1 | 95 | 74 | 100 | 85 | 100 | 100 | 88 | 95 | 99 | 100 | 71 | 74 | 100 | 81 | 76 | 96 | 93
NS(=O)(=O)c1ccc(N/N=C2\C(=O)Nc3ccc(C(=O)NCc4ccncc4)cc32)cc1 [GW300657X] | 95 | 100 | 8.9 | 100 | 100 | 93 | 89 | 6.6 | 72 | 23 | 87 | 93 | 97 | 74 | 73 | 100 | 29 | 84 | 99 | 100
Cc1cc(O)cc(C)c1/C=C/c1cncc(C(N)=O)c1 [GW435821X] | 38 | 100 | 92 | 100 | 57 | 38 | 88 | 100 | 85 | 98 | 94 | 69 | 100 | 100 | 74 | 100 | 100 | 74 | 91 | 98
NS(=O)(=O)c1ccc(N/N=C2\C(=O)Nc3ccc(C(=O)NCCc4c[nH]cn4)cc32)cc1 [GW300660X] | 100 | 100 | 6.9 | 100 | 100 | 90 | 86 | 100 | 76 | 34 | 67 | 100 | 100 | 100 | 100 | 100 | 18 | 75 | 93 | 86
Cl.c1ccc(Cc2nc3ccc(Nc4ncnc5ccccc45)cc3[nH]2)cc1 [GR269666A] | 100 | 100 | 100 | 100 | 100 | 100 | 100 | 100 | 78 | 100 | 97 | 100 | 100 | 100 | 100 | 100 | 100 | 100 | 100 | 100
CCS(=O)(=O)c1ccc(OC)c(Nc2ncc(-c3cccc(F)c3)o2)c1 [GW621970X] | 100 | 100 | 100 | 100 | 19 | 67 | 92 | 97 | 100 | 38 | 95 | 100 | 100 | 100 | 81 | 100 | 100 | 87 | 100 | 100
CN1CCN(C(=O)c2ccc(NC(=O)Nc3ccc(N(C)c4ccnc(Nc5ccc(CS(C)(=O)=O)cc5)n4)cc3)cc2)CC1.Cl [GW830263A] | 92 | 8.9 | 39 | 78 | 100 | 77 | 2.3 | 80 | 7.7 | 15 | 92 | 71 | 37 | 79 | 34 | 89 | 25 | 71 | 76 | 83
Cl.O=S1CCN(Cc2ccc(-c3ccc4ncnc(Nc5ccc(OCc6ccccc6)c(F)c5)c4c3)o2)CC1 [GW576924A] | 100 | 100 | 96 | 100 | 100 | 100 | 100 | 100 | 78 | 100 | 84 | 100 | 100 | 100 | 100 | 100 | 100 | 100 | 100 | 100
Nc1ncnc2occ(-c3ccc(NC(=O)Nc4cc(C(F)(F)F)ccc4F)cc3)c12 [GW770249X] | 100 | 6.3 | 87 | 100 | 92 | 91 | 74 | 76 | 63 | 97 | 11 | 95 | 100 | 100 | 38 | 100 | 3.2 | 75 | 67 | 74
CC1=C(C(=O)Nc2ccc3[nH]ncc3c2)C(c2ccc(Cl)c(Cl)c2)CC(=O)N1 (stereo not shown) [GSK299115A] | 97 | 98 | 25 | 100 | 80 | 88 | 99 | 100 | 90 | 85 | 82 | 84 | 100 | 81 | 99 | 100 | 82 | 68 | 77 | 81
O=C1Nc2ccc(C(=O)c3ccco3)cc2C1=Cc1cc(Cl)c(O)c(Cl)c1 [GW406108X] | 93 | 100 | 79 | 100 | 100 | 89 | 88 | 100 | 100 | 60 | 86 | 100 | 87 | 81 | 100 | 100 | 30 | 40 | 100 | 85
COc1cccc(-c2c[nH]c3c(N/N=C/c4ccncc4)ncnc23)c1 [GW814408X] | 92 | 76 | 56 | 100 | 27 | 100 | 38 | 100 | 60 | 65 | 84 | 100 | 11 | 100 | 72 | 87 | 100 | 11 | 51 | 32
COc1cc(C)c(N(C)C(=O)CN(C)C)cc1Nc1nc(Nc2cccc(F)c2C(N)=O)c2cc[nH]c2n1 [GSK2219385] | 100 | 100 | 100 | 76 | 100 | 100 | 90 | 100 | 100 | 83 | 91 | 98 | 100 | 81 | 100 | 100 | 93 | 100 | 100 | 100
COc1ccc2cc(-c3c(-c4ccncc4)nc(-c4ccc(S(C)(=O)=O)cc4C)n3C)ccc2c1 [SB-633825] | 96 | 1.7 | 82 | 91 | 82 | 85 | 90 | 76 | 83 | 93 | 89 | 57 | 82 | 66 | 78 | 85 | 80 | 84 | 77 | 74
COc1cccc(-n2ncc3c(N/N=C/c4ccncc4)ncnc32)c1 [GW784752X] | 100 | 100 | 100 | 100 | 54 | 99 | 94 | 100 | 99 | 82 | 100 | 100 | 96 | 100 | 79 | 100 | 97 | 39 | 97 | 91
